According to PubChem BioAssay:
Activity calls are given as the source filed them. Unless noted, no rule for the calls is given here.

Tests used:
[1] = tested on: Wnt5a (protein binding on small-molecule microarray); test: Wnt5a binders on small-molecule microarray, primary screen, biophysical, 635/667 nm fluorescence (AID 1142); settings: 635 nm fluorescence, higher = more signal;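 also: fluorescence read at 667 nm with signal to noise per printed feature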
[2] = cell viability in Huh7 cells, primary screen, cytotoxicity control for HCV replication inhibitor project, CellTiter-Glo luminescence, basal, 48 h (AID 1143); settings: Huh7 HCV replicon, higher = more signal, called active from +8 up or from −8 down;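 also: Huh7 hepatoma cells carrying a hepatitis C replication reporter with no stimulus; test concentration not given here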
[3] = P. aeruginosa biofilm formation inhibitors, primary screen, PAO1 strain, BacTiter-Glo luminescence, LB-PBS (AID 1144); settings: 12 h, higher = more signal
[4] = CREB reporter modulators without forskolin, primary screen, cell-based, PC12, CRE-LacZ reporter, unstimulated (AID 1145); settings: no forskolin, luminescence, 4.5 h, higher = more signal, called active from +8 up or from −8 down
[5] = CREB reporter modulators under forskolin, primary screen, cell-based, PC12, CRE-LacZ reporter, forskolin-stimulated (AID 1146); settings: luminescence, 4.5 h, higher = more signal, called active from +8 up or from −8 down;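 also: PC12 cells with 6xCRE LacZ reporter stimulated by forskolin 10 µM; beta-galactosidase reporter signal reflecting CREB driven transcription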
[6] = biological target: Streptavidin (Streptomyces avidinii) (UniProt P22629); test: streptavidin binders on small-molecule microarray, primary screen, artefact control for SMM compound annotation, biophysical, 635/667 nm fluorescence (AID 1147); settings: streptavidin binding, higher = more signal;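 also: signal reflects streptavidin binding to arrayed compounds as a control protein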
Streptavidin (Streptomyces avidinii), sequence (P22629 whole entry, looked up): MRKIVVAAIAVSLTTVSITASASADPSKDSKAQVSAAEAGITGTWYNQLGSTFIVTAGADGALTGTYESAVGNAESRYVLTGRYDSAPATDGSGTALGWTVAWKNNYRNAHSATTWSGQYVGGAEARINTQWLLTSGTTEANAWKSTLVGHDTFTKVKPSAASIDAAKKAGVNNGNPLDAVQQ

[7] = small-molecule binders of probe aInhba, primary screen, biochemical, small-molecule microarray, 635/667 nm fluorescence (AID 1148); settings: higher = more signal;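 also: score merges 667nm spot fluorescence with signal-to-noise for antibody binding to printed compounds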
Torsin-1A (Homo sapiens) [8] = biological target: Torsin-1A (Homo sapiens) (UniProt O14656); test: torsin A binders from cell lysate, primary screen, small-molecule microarray, wild-type, 635/667 nm (AID 1149); settings: COS7 hTOR1A-WT lysate, 635 nm fluorescence, higher = more signal
Torsin-1A (Homo sapiens), sequence (O14656 whole entry, looked up): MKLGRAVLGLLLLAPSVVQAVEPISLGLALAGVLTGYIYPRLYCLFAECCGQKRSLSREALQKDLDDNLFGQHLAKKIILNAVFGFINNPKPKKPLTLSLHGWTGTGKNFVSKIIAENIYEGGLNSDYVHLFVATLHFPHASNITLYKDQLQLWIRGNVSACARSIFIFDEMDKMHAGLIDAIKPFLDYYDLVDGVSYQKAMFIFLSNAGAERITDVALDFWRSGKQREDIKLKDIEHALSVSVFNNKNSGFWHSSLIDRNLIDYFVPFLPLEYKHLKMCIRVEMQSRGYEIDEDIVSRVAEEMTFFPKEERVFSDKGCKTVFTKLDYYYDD

Torsin-1A (Homo sapiens) [9] = biological target: Torsin-1A (Homo sapiens) (UniProt O14656); test: small-molecule binders of mutant TOR1A in lysate, primary screen, cell lysate, small-molecule microarray, COS7 lysate, 635/667 nm fluorescence (AID 1150); settings: COS7 hTOR1A mutant lysate, 635 nm fluorescence, higher = more signal;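 also: score pools 667 nm emission and signal to noise measuring lysate protein binding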
[10] = tested on: Sonic hedgehog protein (Shh); test: small-molecule binders of Shh protein, primary screen, biochemical, small-molecule microarray, 635/667 nm fluorescence (AID 1151); settings: small-molecule microarray binding, 635 nm fluorescence; higher = more signal;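 also: Shh protein binding to compounds spotted on small-molecule microarray slides; score combines spot fluorescence intensity with signal-to-noise across triplicate slides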
[11] = E. coli DRC41 culture turbidity changes, primary screen, E. coli filamentation inducer project, strain DRC41, OD650, 48 h (AID 1152);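 also: E. coli MC1000 strain DRC41 lacking acrAB efflux pump and sulA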; settings: E. coli DRC41 (acrAB sulA), higher = more signal, called active from +8 up or from −8 down
[12] = small-molecule binders of probe aLefty1, primary screen, biochemical, small-molecule microarray, 635/667 nm fluorescence (AID 1153); settings: higher = more signal;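 also: score merges spot fluorescence with signal-to-noise ratio from the scanned slide images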
[13] = PSAC antagonists in infected red cells, primary screen, cell-based, P. falciparum Indochina, OD700, 1 h (AID 1154); settings: P. falciparum Indochina infected RBC osmotic lysis, higher = more signal, called active from +8 up or from −8 down
[14] = PSAC antagonists in infected red cells, primary screen, cell-based, P. falciparum Indochina, OD700, 2 h (AID 1155);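 also: lysis reports solute entry through the parasite surface anion channel PSAC; channel blockers reduce lysis of infected cells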; settings: P. falciparum Indochina infected erythrocytes, osmotic lysis OD700; higher = more signal, called active from +8 up or from −8 down
[15] = osmotic lysis modulators in infected erythrocytes, primary screen, PSAC antagonist project, cell-based, P. falciparum Indochina, OD700, 3 h (AID 1156); settings: higher = more signal, called active from +8 up or from −8 down
[16] = PSAC antagonists in infected red cells, primary screen, cell-based, P. falciparum Indochina, OD700, 18 h (AID 1157); settings: P. falciparum Indochina infected erythrocytes, osmotic lysis OD700, 18 h; higher = more signal, called active from +8 up or from −8 down
[17] = modulators of S6 phosphorylation in cells, primary screen, cell-based, A549, cytoblot, luminescence, serum-stimulated (AID 1158); settings: A549 phospho-S6 cytoblot, 5 h, higher = more signal;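 also: serum-stimulated A549 lung adenocarcinoma cells; signal is phosphorylated S6 detected by cytoblot immunostaining with HRP secondary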
[18] = biological target: NADPH oxidase 2 (Homo sapiens) (UniProt P04839); test: NOX2-dependent H2O2 signal modulators, primary screen, NOX inhibitor project, cell-based, HEK293-NOX2, PMA-stimulated, Amplex Red fluorescence (AID 1159); settings: 45 min, higher = more signal, called active from +8 up or from −8 down; also: test concentration not given here
NADPH oxidase 2 (Homo sapiens), sequence (P04839 whole entry, looked up): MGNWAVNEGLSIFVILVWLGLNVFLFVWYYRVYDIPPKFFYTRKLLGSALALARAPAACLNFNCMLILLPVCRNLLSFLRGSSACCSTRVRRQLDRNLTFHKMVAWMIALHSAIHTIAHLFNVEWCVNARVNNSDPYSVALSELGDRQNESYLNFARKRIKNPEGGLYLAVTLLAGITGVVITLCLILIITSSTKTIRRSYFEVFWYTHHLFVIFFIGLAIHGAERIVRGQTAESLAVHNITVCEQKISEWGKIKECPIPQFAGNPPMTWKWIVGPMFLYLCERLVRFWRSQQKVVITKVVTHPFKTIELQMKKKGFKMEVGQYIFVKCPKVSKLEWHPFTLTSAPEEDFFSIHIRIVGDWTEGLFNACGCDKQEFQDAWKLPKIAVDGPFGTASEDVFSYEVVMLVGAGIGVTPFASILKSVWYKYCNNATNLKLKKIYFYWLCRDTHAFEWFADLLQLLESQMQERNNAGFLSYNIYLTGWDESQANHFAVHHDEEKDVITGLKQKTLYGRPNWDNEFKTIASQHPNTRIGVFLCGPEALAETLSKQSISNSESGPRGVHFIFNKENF

[19] = biological target: NADPH oxidase 4 (Homo sapiens) (UniProt Q9NPH5); test: NOX4-dependent H2O2 signal modulators, primary screen, NOX inhibitor project, cell-based, HEK293-NOX4, tetracycline-induced, Amplex Red fluorescence (AID 1160); settings: 45 min, higher = more signal, called active from +8 up or from −8 down
NADPH oxidase 4 (Homo sapiens), sequence (Q9NPH5 whole entry, looked up): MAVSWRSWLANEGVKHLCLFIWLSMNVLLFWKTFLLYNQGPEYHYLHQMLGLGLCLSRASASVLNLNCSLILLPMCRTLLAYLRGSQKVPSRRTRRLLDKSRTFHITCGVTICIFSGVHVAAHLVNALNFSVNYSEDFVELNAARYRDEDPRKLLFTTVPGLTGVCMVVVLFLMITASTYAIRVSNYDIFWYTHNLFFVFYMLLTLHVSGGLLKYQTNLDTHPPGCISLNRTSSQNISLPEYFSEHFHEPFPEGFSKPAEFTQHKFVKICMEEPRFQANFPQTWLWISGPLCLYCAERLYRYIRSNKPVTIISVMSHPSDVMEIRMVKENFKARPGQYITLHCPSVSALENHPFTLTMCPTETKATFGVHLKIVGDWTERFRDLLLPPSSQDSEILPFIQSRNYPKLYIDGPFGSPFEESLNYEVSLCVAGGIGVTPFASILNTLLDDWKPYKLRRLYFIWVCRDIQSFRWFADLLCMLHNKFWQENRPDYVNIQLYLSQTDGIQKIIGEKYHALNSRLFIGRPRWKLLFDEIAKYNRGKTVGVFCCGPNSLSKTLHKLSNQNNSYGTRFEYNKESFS

[20] = biological target: NADPH oxidase 5 (Homo sapiens) (UniProt Q96PH1); test: NOX5-dependent H2O2 signal modulators, primary screen, NOX inhibitor project, cell-based, HEK293-NOX5, Amplex Red fluorescence (AID 1161); settings: HEK293-NOX5, ionomycin, 45 min, higher = more signal
NADPH oxidase 5 (Homo sapiens), sequence (Q96PH1 whole entry, looked up): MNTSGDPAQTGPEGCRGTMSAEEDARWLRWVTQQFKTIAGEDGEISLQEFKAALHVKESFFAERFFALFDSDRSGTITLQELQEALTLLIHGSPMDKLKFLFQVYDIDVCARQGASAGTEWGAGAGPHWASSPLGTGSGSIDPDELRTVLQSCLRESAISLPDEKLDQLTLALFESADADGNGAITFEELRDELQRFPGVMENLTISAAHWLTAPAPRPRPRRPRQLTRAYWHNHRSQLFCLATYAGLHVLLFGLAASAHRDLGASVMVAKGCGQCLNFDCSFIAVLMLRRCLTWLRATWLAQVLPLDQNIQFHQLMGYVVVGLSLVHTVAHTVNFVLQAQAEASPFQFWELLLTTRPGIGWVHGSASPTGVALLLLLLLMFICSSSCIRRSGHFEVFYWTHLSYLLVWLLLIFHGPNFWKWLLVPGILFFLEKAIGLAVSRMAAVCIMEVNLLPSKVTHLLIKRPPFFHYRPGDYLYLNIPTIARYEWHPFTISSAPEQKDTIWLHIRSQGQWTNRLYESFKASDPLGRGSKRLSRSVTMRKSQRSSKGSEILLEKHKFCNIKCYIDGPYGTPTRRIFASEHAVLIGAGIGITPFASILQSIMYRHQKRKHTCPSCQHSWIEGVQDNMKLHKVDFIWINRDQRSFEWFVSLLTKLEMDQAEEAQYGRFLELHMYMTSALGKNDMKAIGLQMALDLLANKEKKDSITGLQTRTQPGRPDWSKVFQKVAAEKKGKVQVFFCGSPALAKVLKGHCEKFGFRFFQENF

Row | Structure (SMILES) | composite z-score [1] | z-score [2] | z-score [3] | z-score [4] | z-score [5] | composite z-score [6] | composite z-score [7] | composite z-score (Torsin-1A (Homo sapiens) [8]) | composite z-score (Torsin-1A (Homo sapiens) [9]) | composite z-score [10] | z-score [11] | composite z-score [12] | z-score [13] | z-score [14] | z-score [15] | z-score [16] | z-score [17] | z-score [18] | z-score [19] | z-score [20]
1 | COc1ccc(C#Cc2ccc3c(c2)[C@]2(C(=O)N3)[C@H](C(=O)O)[C@H]3C(=O)O[C@H](c4ccccc4)[C@H](c4ccccc4)N3[C@@H]2c2ccc(O)cc2)cc1 | 0.0637 | -4.48 (inactive) | -0.563 (inactive) | 0.0653 (inactive) | -0.332 (inactive) | -0.31 | -0.0313 | 0.269 | 0.578 | -0.454 | 0.384 (inactive) | 0.174 | -2.35 (inactive) | -2.47 (inactive) | -8.72 (active) | -2.8 (inactive) | 2.29 | 0.479 (inactive) | -3.77 (inactive) | -1.13
2 | CCCCC[C@H]1OC[C@@]23C=C(Br)[C@@H](CC12)[C@@]1(CO1)C3=O (stereo not given in full) | -0.233 | -0.473 (inactive) | 0.931 (inactive) | 0.495 (inactive) | 0.289 (inactive) | -0.619 | -0.128 | -0.695 | -0.424 | 0.647 | -1.12 (inactive) | -0.294 | 1.66 (inactive) | 0.533 (inactive) | 0.487 (inactive) | 0.184 (inactive) | -0.446 | -0.459 (inactive) | 0.438 (inactive) | 0.134
3 | CO[C@H]1O[C@H](CO)[C@@H](OC(=O)Nc2ccccc2)[C@H](OC(=O)c2cc3ccccc3[nH]2)[C@H]1OC(=O)c1cc2ccccc2[nH]1 | 0.411 | -4.49 (inactive) | -0.735 (inactive) | -0.211 (inactive) | -0.331 (inactive) | -0.265 | 0.0636 | 0.289 | 0.311 | 1.3 | 0.541 (inactive) | 0.214 | 0.909 (inactive) | -0.795 (inactive) | 0.447 (inactive) | -0.758 (inactive) | 1.27 | -6.27 (inactive) | -0.405 (inactive) | -2.16
4 | COc1ccc([Si](C)(C)[C@@H]2[C@@H](CC(=O)N3CCC[C@H]3CO)O[C@]3(C(=O)N(Cc4cccc(N5C(=O)COc6ccccc65)c4)c4ccccc43)[C@H]2C)cc1 | 0.326 | -5.39 (inactive) | 0.425 (inactive) | 1.5 (inactive) | -0.361 (inactive) | 0.554 | -0.0494 | 0.95 | 0.938 | 1.12 | -0.194 (inactive) | 0.0005 | 3.76 (inactive) | 1.41 (inactive) | -1.47 (inactive) | 0.646 (inactive) | 0.324 | 2.66 (inactive) | 1.74 (inactive) | 4.12
5 | CCCCCCCCCCC(O)C1C=CC2C(=O)N(c3ccccc3)C(=O)C2N1Nc1ccc(C#N)cc1 (stereo not given) | 0.525 | -3.71 (inactive) | -0.209 (inactive) | -0.519 (inactive) | 0.407 (inactive) | 1.66 | 0.215 | 0.225 | 0.646 | 0.314 | -1.08 (inactive) | 0.571 | 6.7 (inactive) | 2.33 (inactive) | 0.0103 (inactive) | 2.3 (inactive) | -0.817 | -1.32 (inactive) | 0.0477 (inactive) | -0.266
6 | COC(=O)[C@]1(CCS(=O)(=O)c2ccccc2)N=C(c2ccc(OCCCO)cc2)O[C@@H]1c1ccccc1N=[N+]=[N-] | 1.21 | -3.71 (inactive) | -0.731 (inactive) | 2.42 (inactive) | -0.889 (inactive) | 1.39 | 0.438 | 0.588 | 0.453 | 2.09 | -1.59 (inactive) | 0.569 | 29.4 (active) | 27.2 (active) | 4.22 (inactive) | 6.59 (inactive) | 0.188 | -2.07 (inactive) | 0.661 (inactive) | -2.01
7 | COc1cc(NN2C(C(O)c3ccc(N(C)C)cc3)C=CC3C(=O)N(c4ccccc4)C(=O)C32)cc(OC)c1OC (stereo not given) | 0.0759 | -2.89 (inactive) | -0.414 (inactive) | -0.136 (inactive) | -0.259 (inactive) | 0.535 | 0.242 | -0.223 | 0.419 | -0.254 | -2.71 (inactive) | 0.315 | 1.76 (inactive) | -0.891 (inactive) | 0.742 (inactive) | -0.765 (inactive) | 1.15 | -2.65 (inactive) | -4.37 (inactive) | -4.75
8 | CC1CC/C=C\[C@H]2OC34C=CCN(C(C)(C)C)C(=O)[C@H]3N(CCCCCO)C(=O)[C@@H]4C2C(=O)O1 (stereo not given in full) | -0.427 | 0.356 (inactive) | 0.477 (inactive) | -0.35 (inactive) | -0.928 (inactive) | -0.719 | -0.253 | -0.201 | -1.33 | 0.353 | -0.121 (inactive) | -0.0984 | 0.204 (inactive) | 0.437 (inactive) | -0.136 (inactive) | 0.21 (inactive) | -0.333 | 0.673 (inactive) | -0.225 (inactive) | 1.3
9 | O=C1OCCC/C=C\[C@H]2OC34C=CCN(c5ccc6ccccc6c5)C(=O)[C@H]3N(CCO)C(=O)[C@@H]4C12 (stereo not given in full) | -0.325 | 0.43 (inactive) | 0.515 (inactive) | 0.601 (inactive) | -0.183 (inactive) | -1.2 | -0.299 | -0.427 | -0.839 | -0.59 | -0.067 (inactive) | 0.0313 | 2.17 (inactive) | 0.476 (inactive) | 0.217 (inactive) | 0.532 (inactive) | 0.235 | 0.356 (inactive) | -0.419 (inactive) | 1.81
10 | CN(C)C(=O)[C@@]1(Cc2ccccc2CN=[N+]=[N-])N=C(c2ccc(OCCCO)cc2)O[C@H]1c1ccccc1N=[N+]=[N-] | 0.0168 | -4.96 (inactive) | -0.638 (inactive) | 1.74 (inactive) | -1.69 (inactive) | 1.51 | 0.439 | 0.504 | 1.21 | 0.66 | -0.383 (inactive) | 1.48 | 29.9 (active) | 26.7 (active) | 2.61 (inactive) | 6.04 (inactive) | 1.76 | -3.42 (inactive) | -0.18 (inactive) | -2.56
